# Source: PubChem BioAssay
# Only a sample is shown.
# aSyn 5UTR act: Activators working through SNCA 5'UTR binding (MLPCN); 300,000 compounds, 7.1% hits; alpha-synuclein 5'UTR reporter, activators screen; activity score, % (tested at 7.5 µM), hits read low; in the data active = activity score below about -60%
# * = called active by the depositor.
SMILES,aSyn 5UTR act
Cc1ccc(O)c(-n2nc3ccccc3n2)c1,-134*
Cc1cccc(NC(=S)NC(=O)c2ccc(-c3ccccc3)cc2)n1,-109*
CC(C)NC(=O)c1ccccc1NC(=O)/C=C/c1cccc([N+](=O)[O-])c1,63
CCOc1ccc(/C=C/C(=O)c2ccccc2)cc1OC,-112*
CCOc1ccc(N(CC(=O)Nc2ccc(OC)cc2)S(C)(=O)=O)cc1,-69*
COc1ccc(C)cc1N(C(=O)COc1cccc(F)c1)c1nc2ccccc2s1,-110*
CCOC(=O)/C(C#N)=C/N=c1ccc(C)cn1C,-88*
CC1CC/C(=C\c2ccc3c(c2)OCO3)C(=O)/C1=C/c1ccc2c(c1)OCO2 (stereo not drawn),-80*
O=C1CC(c2ccc3c(c2)OCCO3)Oc2ccccc21 (stereo not drawn),-209*
Cc1ccc(NC(=O)Nc2ccnc(-c3cccnc3)n2)cc1,110
COc1ccc(-c2cc(-c3cc(C)ccc3O)[nH]n2)cc1,-249*
CCc1ccc(C(=O)Cn2ccsc2=N)cc1,-102*
COc1ccc(/C(C)=N/NC(=O)c2nc(C)cc(C)n2)cc1,-114*
COc1ccc2nc(-c3ccccn3)[nH]c2c1,-80*
CCOc1ccc(C(=O)CSc2nnc3ccccn23)cc1,-154*
COCc1c(C(C)C)nc(C(C)C)c(/C=C/[C@@H](O)C[C@@H](O)CC(=O)O)c1-c1ccc(F)cc1,115
O=C1NCCC/C1=N/Nc1cc(F)ccc1F,-113*
COc1ccc(-c2nc3ccccc3s2)cc1NC(C)=O,-127*
CN=c1scc(-c2ccccc2F)n1/N=C/c1ccc[nH]1,83
O=C(Nc1cccc2cccnc12)c1cc(F)c(F)cc1Cl,-74*
O=C(COc1ncnc2cc(Cl)ccc12)c1ccccc1,-62*
C=CCn1cccc(C(=O)Nc2ccc(OC)c(Cl)c2)c1=O,-84*
Cc1ccsc1/C=N/NC(=S)NCCc1ccccc1,-108*
C/C(=N/OC(=O)C1CC1)c1cc(-c2ccc(Cl)cc2)no1,-133*
Cc1[nH]c2ccccc2c1C(=O)CN1C(=O)NC2(CC(C)CC(C)(C)C2)C1=O (stereo not drawn),57
SMILES,aSyn 5UTR act
Cc1cc(NC(=O)Nc2ccc(Cl)cc2)no1,-110*
CCCOc1ccc(-c2c(=O)n(OCC(=O)OCC)c3ccccc3[n+]2[O-])cc1,-88*
C=CCC(CC(O)COCCC)C(=O)NNC(=S)Nc1ccccc1 (stereo not drawn),-113*
CC(=O)Nc1cnc(NC(=O)c2cccc(F)c2)cc1C,-148*
CCOC(=O)CNC(=O)c1ccc(SCC)cc1,-91*
S=C(NCc1ccco1)Nc1ccc(Br)cc1Cl,-141*
CCOC(=O)C1(Cc2cccc(OC)c2)CCCN(C(=O)c2ccccc2C)C1 (stereo not drawn),-84*
CCn1c(=O)oc2cc(NC(=O)CCl)ccc21,-104*
Cc1cc(NC(=O)c2noc3c2CCCC3)no1,-107*
Clc1cccc(Cl)c1/C=C/c1nc2ccccc2[nH]1,-149*
CC(=O)c1ccc(OCc2ccccc2)c(C)c1O,-108*
CC1=CC(C)(C)N=C(Nc2ccc(C)cc2)S1,-169*
CNC(=S)N/N=C/c1c(C)nn(-c2ccccc2)c1Cl,-89*
COc1ccc2c(c1)CCc1c(C(=O)NCc3cccnc3)noc1-2,-91*
COc1ccc(NC(=O)c2ccccc2O)c(OC)c1,-205*
O=C(Nc1cccnc1)c1ccc(N2CCCC2)c([N+](=O)[O-])c1,-87*
CCNc1nc(N)c(C(=O)c2ccc(Cl)s2)s1,-188*
O=C(Nc1nccs1)c1ccc(-c2ccc(Cl)cc2Cl)o1,-149*
CCCNC(=O)Cn1nc([N+](=O)[O-])c([N+](=O)[O-])c1C,-77*
COc1ccccc1C1=NN(C(=S)Nc2ccccc2)C(c2ccco2)C1 (stereo not drawn),-154*
CCCCN(C)C(=O)c1cc2cc3cc(OC)ccc3nc2o1,-121*
Nc1nc(-c2ccc(Oc3ccccc3)cc2)cs1,-123*
CN1CCN(C(c2ccc(Br)cc2)c2cc(Cl)c3cccnc3c2O)CC1 (stereo not drawn),67
O=C(Cn1cnc2ccc(Cl)cc2c1=O)c1cccs1,-136*
CC(=O)Nc1ccccc1C(=O)C(=O)Nc1ccc(Cl)cc1,-106*
SMILES,aSyn 5UTR act
Cc1cccnc1NC(=O)Nc1ccc(F)cc1,-144*
CCc1ccc(-c2cc(C)no2)cc1S(=O)(=O)N1CCN(c2ccccc2)CC1,-73*
C=CCSc1nc2c(cnn2-c2ccccc2)c(=O)n1N,74
Cc1ccc(OCC(=O)Nc2ccc3c(c2)nc(CCN2CCN(C)CC2)n3C)cc1,105
c1ccc2oc(SCc3nc4ccccc4s3)nc2c1,-149*
COc1cc(CNc2ccc3[nH]c(=O)[nH]c3c2)ccc1OCc1cccc(C)c1,-84*
O=C(CCCc1ccccc1)N1CCc2ccccc21,-117*
O=[N+]([O-])c1ccc(S(=O)(=O)Nc2cccc(-c3ccc(N4CCOCC4)nn3)c2)cc1,-83*
C/C(=N\Nc1ccc(F)cc1F)c1ccccc1O,-104*
OC(COc1ccc(CNCCc2ccc(C(F)(F)F)cc2)cc1)CN1CCCCC1 (stereo not drawn),82
O=C(Cc1noc2ccccc12)Nc1ccc(Cl)cc1,-69*
CC1(C)CCC(=O)N2CC[C@H]3C[C@H](OC(=O)Nc4ccc(Br)cc4)C[C@@H]1[C@H]32,-68*
CCNC(=S)N/N=C/c1sccc1C,-71*
Cc1ccc(/C=N/Nc2nc(Cl)c(Cl)cc2Cl)s1,-141*
O=C(Nc1ccc(-n2ccc(C(F)(F)F)n2)cc1)c1cccs1,-176*
Brc1ccc(/C=N/Nc2nc3ccccc3o2)cc1,-191*
Cc1cc2nc3c(nc2cc1C)CCCC3,-178*
O=C(COC(=O)c1cc(=O)[nH]c2ccccc12)Nc1nc(-c2ccccc2)cs1,-73*
Cc1cnc(Nc2nc3ccccc3o2)nc1C(=O)Nc1cccc(C(F)(F)F)c1,-67*
Cc1ccnc(NC(=O)C2COc3ccccc3O2)c1 (stereo not drawn),-97*
COc1cccc(CCc2nc3ccccc3c(=O)n2N)c1,-68*
O=C(c1ccc(-c2ccccc2)cc1)N1CCCC1,-88*
Cc1ccc(NC2=C(Cl)C(=O)N(C3CCCCC3)C2=O)cc1,-124*
Cc1ccc(C(=O)O/N=C(\N)c2ccccn2)c(Cl)c1,108
Nc1cccc(-c2cnc3ccccc3n2)c1,-99*
SMILES,aSyn 5UTR act
Cc1ccc(NC(=S)Nc2cc(C)on2)cc1,-71*
Nc1c(C(=O)Nc2ccc3c(c2)OCCO3)nnn1Cc1ccc(Br)cc1,-220*
COc1ccc(Oc2ncnc3sccc23)cc1,-95*
Cn1c(NC(=O)/C=C\c2ccccc2)cc(=O)n(C)c1=O,-137*
CCOc1ccc2nc(N3CCC(C(=O)N4CCN(c5ncccn5)CC4)CC3)sc2c1,-75*
O=C(c1cc(Br)c(Br)s1)N1CCN(c2ccccn2)CC1,-65*
CN=C1S/C(=C\c2ccc(O)c(OC)c2)C(=O)N1C,-110*
COc1cccc(C(=O)Cn2c(=N)n(C)c3ccccc32)c1,86
Cc1[nH]c2ccccc2c(=O)c1CN(C)Cc1ccccc1,-89*
Clc1cccc(OCc2nnc(-c3ccccc3Br)o2)c1,-68*
CC(C)c1nnc(NC(=O)c2ccc3ccccc3c2)s1,-64*
Cc1ccc2nc(-c3ccc4c(c3)OCCO4)cn2c1,110
